ABCB6 inh MLPCN: inhibitors of human ABC transporter ABCB6. AID 602162. K562-ABCB6 porphyrin accumulation, flow cytometry, 1 h; hits give low values. 360,000 compounds, 0.19% hits. Q9NP58. fluorescence ratio to DMSO, % at 10 µM;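 active = fluorescence ratio to DMSO below 75%, the collection mean minus 3 SD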;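 note: signal is porphyrin accumulated inside mitochondria; lower ratio means ABCB6 inhibition with less porphyrin fluorescence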
Target sequence (Q9NP58 whole entry, looked up): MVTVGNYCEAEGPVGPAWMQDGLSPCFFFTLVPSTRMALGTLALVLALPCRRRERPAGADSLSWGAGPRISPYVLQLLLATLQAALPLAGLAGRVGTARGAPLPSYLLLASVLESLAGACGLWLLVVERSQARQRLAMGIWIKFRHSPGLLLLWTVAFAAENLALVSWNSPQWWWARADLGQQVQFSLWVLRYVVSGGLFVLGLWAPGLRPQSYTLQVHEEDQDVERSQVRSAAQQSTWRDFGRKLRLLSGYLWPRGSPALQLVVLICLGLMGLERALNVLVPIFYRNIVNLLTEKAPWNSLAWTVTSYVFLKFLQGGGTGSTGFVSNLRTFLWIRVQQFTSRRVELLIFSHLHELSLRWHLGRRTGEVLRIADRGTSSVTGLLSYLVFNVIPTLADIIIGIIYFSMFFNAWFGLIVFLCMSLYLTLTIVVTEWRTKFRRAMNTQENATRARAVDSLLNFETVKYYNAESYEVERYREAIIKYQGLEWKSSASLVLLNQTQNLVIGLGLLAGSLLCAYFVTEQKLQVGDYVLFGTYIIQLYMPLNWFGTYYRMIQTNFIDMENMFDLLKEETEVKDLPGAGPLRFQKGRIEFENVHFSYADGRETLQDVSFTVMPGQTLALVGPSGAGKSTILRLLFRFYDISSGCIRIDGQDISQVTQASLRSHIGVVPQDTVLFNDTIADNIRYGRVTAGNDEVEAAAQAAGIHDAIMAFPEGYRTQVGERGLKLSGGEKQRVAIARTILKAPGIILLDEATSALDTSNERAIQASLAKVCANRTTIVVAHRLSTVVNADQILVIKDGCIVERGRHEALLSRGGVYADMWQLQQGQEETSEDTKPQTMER
iPSC survival up: increases survival of single human iPS cells | survival enhancement, % at 20 µM | 360,000 compounds, 0.044% hits | hiPSC single-cell survival, ATPlite luminescence; 100% = ROCK inhibitor wells, 0% = DMSO; in the data active = survival enhancement above about 18%;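 note: cells exposed to compounds for 16 hours before the ATP read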
MIN6 prolif: induces beta-cell replication in MIN6 cells; proliferation, % at 10 µM; 330,000 compounds, 0.29% hits; AID 2380; MIN6 cells proliferation, ATPlite luminescence, 48 h; cells starved in 0.2% serum; 100% = growth in 10% serum;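 active = compounds whose signal lies at least 3.5 SD above the mean of all wells on their plate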
Myeloid diff 2: compounds promoting myeloid differentiation; calls only at 10 µM; ER-HoxA9 myeloid progenitors, lysozyme-GFP differentiation, flow cytometry; AID 624256; 360,000 compounds, 1% hits;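 active = normalized GFP-positive differentiation at or above the plate's own cutoff, the solvent-only control mean plus 3 SD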;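 note: cells exposed to compound for four days before flow analysis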
H9c2 protect: protects H9c2 cardiomyocytes from peroxide injury. AID 588492. protection from H2O2 cell death, % at 20 µM. 360,000 compounds, 0.63% hits. H2O2 injury protection, ATPLite, 2 h;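 active = compounds giving at least 50% protection of heart cells from peroxide-induced death in the single-dose screen, raw or plate-pattern-corrected value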
Myeloid diff: compounds promoting myeloid differentiation. shares compounds with Myeloid diff 2. ER-HoxA9 myeloid progenitors, GFP/Mac1 double-positive flow. calls only. 2,300 compounds, 2% hits. AID 651706;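 active = share of green or green-and-red cells above 9 and 9% in run 1 or 4 and 3% in run 2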
GFP autofluor: flagged as fluorescent in myeloid differentiation counter-screen. fluorescence response, % (concentration not given with the values). ER-HoxA9 myeloid progenitors, no estrogen, GFP autofluorescence flow cytometry; vehicle wells 0%, positive control 100%. shares compounds with Myeloid diff 2. 2,300 compounds, 7.4% hits;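 active = over 5% cells positive for green fluorescent reporter, or over 2% positive for both it and APC stain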
Numbers stand for hits; – = inactive; · = no result given; + = active, no number. Most compounds without a hit are left out; they make up all but 2.2% or so of the library.

SMILES | ABCB6 inh MLPCN | iPSC survival up | MIN6 prolif | Myeloid diff 2 | H9c2 protect | Myeloid diff | GFP autofluor
Cc1ccc(C)c(NC(=O)c2oc(=O)c3ccccc3c2-c2ccccc2)c1 | – | – | – | – | – | · | ·
Cc1ccc(NC(=O)CN(C)C(=O)C(c2ccccc2)c2ccccc2)cc1 | – | – | – | – | – | · | ·
CCCCOc1ccc(C(=O)NCC(=O)NCC(c2ccc(OC)cc2)N2CCOCC2)cc1 (configuration not stated) | – | – | – | – | – | · | ·
O=C(CN1CCN(Cc2ccccc2)CC1)Nc1ccccc1-c1ccccc1 | – | – | – | – | – | · | ·
COC(=O)CNC(=O)COc1ccccc1 | – | – | – | + | – | – | –
Cc1ccc(C(=O)Nc2nnc(-c3ccco3)o2)cc1 | – | – | – | – | – | · | ·
CC(=O)OCCCNc1cc(Sc2nc3ccccc3s2)c2nonc2c1[N+](=O)[O-] | – | – | – | · | – | · | ·
CCOC(=O)c1nnn(-c2nonc2N)c1-c1ccc(Br)cc1 | – | – | – | – | – | · | ·
CC1(C)CC(=O)C(C2C3=C(CC(C)(C)CC3=O)Oc3ccccc32)C(=O)C1 (configuration not stated) | – | – | – | – | – | · | ·
O=C(NC1CC1)C1CCN(Cc2cnn(-c3ccccc3)c2-n2cccc2)CC1 | – | – | – | + | – | – | –
CCn1c(COc2ccccc2C)nnc1SCC(=O)Nc1cc(C)on1 | – | – | – | + | – | – | –
Fc1ccccc1N1CCN(CCCc2ccccc2)CC1 | – | – | – | – | – | · | ·
Cc1ccc(C)c(NC(=O)CS(=O)(=O)c2cn(C)c3ccccc23)c1 | – | – | – | – | – | – | –
C#CCN(C[C@@H]1[C@@H](OC(=O)Nc2cccs2)[C@@H](OC(=O)Nc2cccs2)Cn2c(=O)ccc(=O)n21)S(=O)(=O)c1ccc(C)cc1 | – | – | · | – | – | · | ·
Cc1ccc(-c2ccc(SCC(=O)c3ccccc3)nn2)cc1 | – | – | – | – | – | · | ·
COc1cccc(C(O)c2nc(-c3ccccc3OC)cs2)c1 (configuration not stated) | – | – | · | – | – | · | ·
COC(=O)c1ccccc1N1C(=O)C2C(C1=O)C1C=CC2C12CC2 (configuration not stated) | – | – | – | + | – | – | 94
OCC(O)C1OC(Oc2ccccc2)C(O)C(O)C1O (configuration not stated) | – | – | · | – | – | · | ·
CC(=O)NCCN=Cc1sc2ccccc2c1O | – | – | – | – | – | · | ·
COCCNC(=O)c1c(N)n(CCC2=CCCCC2)c2nc3ccccc3nc12 | – | – | – | – | – | – | –
CCn1nnnc1SCC(=O)N1CCc2ccccc21 | – | – | – | – | – | · | ·
COC(=O)c1ccc(OCC(=O)Nc2ccsc2C(=O)OC)cc1 | – | – | – | – | – | · | ·
COc1ccc(-n2c(Cc3cccn3C)nnc2SCC(=O)Nc2nc(C)cs2)cc1 | – | – | – | – | – | – | –
COC(=O)c1ccc2c(c1)NC1=C(C(=O)CC(C)(C)C1)C(c1ccncc1)N2 (configuration not stated) | – | – | – | + | – | – | –
COCC(=O)Nc1c(C(=O)Nc2cccc(OC)c2)oc2ccccc12 | – | – | – | – | – | – | –
SMILES | ABCB6 inh MLPCN | iPSC survival up | MIN6 prolif | Myeloid diff 2 | H9c2 protect | Myeloid diff | GFP autofluor
CCCCCC(=O)N1C[C@H](O)[C@@H](n2cc(-c3ccc(F)cc3)nn2)C[C@@H]1c1ccc(C)cc1 | – | – | · | – | – | · | ·
O=C1C=C(O)CC2(CCCCC2)C1 | – | – | · | + | – | – | –
Cc1cccc(C(=O)NC2=NCCS2)c1 | – | – | – | – | – | · | ·
CCc1ccc(NC(=O)CSCc2ccc(C(=O)O)cc2)cc1 | – | – | – | – | – | – | –
c1ccc2c(c1)NCCS2 | – | – | – | + | – | – | –
O=C(c1ccccc1Cc1ccccc1)N1CCN(S(=O)(=O)c2ccccc2)CC1 | – | – | – | – | – | · | ·
O=c1[nH]c(SCc2n[nH]c(=S)n2-c2ccccc2)nc2ccccc12 | – | – | – | – | – | · | ·
Cc1c(C(c2cc(O)ccc2Cl)c2c(C)n(C)n(-c3ccccc3)c2=O)c(=O)n(-c2ccccc2)n1C | – | – | · | – | – | · | ·
COc1ccc(NC(=O)CSc2nnc(Cc3cccn3C)n2-c2ccc(F)cc2)cc1OC | – | – | – | – | – | · | ·
CCN1/C(=N\N)c2cccc3cccc1c23 | – | – | – | + | – | – | 94
Cc1ccc(Oc2ccc(-c3nc(N)nc(N)n3)cc2)cc1 | – | – | – | + | – | – | –
COc1ccc([C@H]2C[C@@H](O)[C@H](n3cc(-c4ccc(F)cc4)nn3)CN2CC2CCCCC2)cc1 | – | – | · | – | – | – | –
Cn1c(=O)[nH]c(=O)c2c1nc(Br)n2Cc1cccc(Br)c1 | – | – | – | – | – | – | –
C/C(O)=c1/ccc2cccc3nc(C)nc1c23 | – | – | – | + | – | – | 8.4
CC1=CC(C)(C)N(C(=O)CNC2CCCCC2)c2cc(C)ccc21 | – | – | – | + | – | – | –
COc1cc(/C=C2/SC(=O)NC2=O)ccc1Oc1ccc([N+](=O)[O-])cc1[N+](=O)[O-] | – | – | – | + | – | – | –
CC(OC(=O)C1CCC1)C(=O)Nc1cc(Cl)cc(Cl)c1 (configuration not stated) | – | – | – | – | – | · | ·
CCC(c1nnnn1C(C)(C)CC)N(CCCO)Cc1cc2cc(C)cc(C)c2[nH]c1=O (configuration not stated) | – | – | · | – | – | · | ·
O=c1c2c(nc3n1CCCCC3)-c1ccccc1CC21CCCCC1 | – | – | – | – | – | – | –
COc1ccc(NC(=O)c2ccc3nc[nH]c3c2)cc1 | – | – | – | – | – | · | ·
COc1ccccc1OCCCOc1ccc(C)cc1Br | – | – | – | – | – | · | ·
CCc1ccc(C(=O)C(C)OC(=O)Cc2n[nH]c(=O)c3ccccc23)cc1 (configuration not stated) | – | – | – | + | – | – | –
CC(c1ccccc1)N1C(=O)CC(Sc2ncccc2C(=O)O)C1=O (configuration not stated) | – | – | – | · | – | – | –
COc1ccc(F)cc1-c1cc(NC(C)=O)c2ncc(-c3cc(OC)c(OC)c(OC)c3)n2c1 | – | – | · | + | – | – | –

From PubChem BioAssay
